A selection: hits, their analogues and other compounds. The true share with any hit is near 2.9%.
Glyco luc inh = blocks N-linked glycosylation in D54 reporter cells | D54 ERlucT glycosylation luciferase reporter, 24 h; percent of 100 nM tunicamycin response | reporter increase, % at 12.5 µM | 360,000 tested, 0.23% active;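 active means mean luciferase reporter signal, scaled so untreated is 0 and the glycosylation-blocking control 100, at or above a set limit in every replicate; inconclusive means mean reaches the limit but not every replicate does; inactive means mean below the limit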;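 further: luciferase carries N-glycosylation sites so blocking glycosylation raises the light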
NSD2 HMT inh = blocks human histone methyltransferase NSD2; O96028; NSD2 peptide methylation, AlphaScreen, 120 min; inhibition, % at 12.5 µM; 310,000 tested, 0.54% active; in the data active means inhibition above about 50%
Wnt bcat act = activators of Wnt/beta-catenin signaling. Wnt/beta-catenin reporter cell assay, activator, plate reader. activation, % at 9.35 µM. 300,000 tested, 1.2% active. AID 743398; in the data active means activation above about 30%, passing the limit was not always enough; inconclusive means no clear call, values can overlap the other calls
TRPM1 prom inh = inhibitors of MITF-driven TRPM1 promoter in melanoma cells; SK-MEL-5 TRPM1 promoter luciferase, 24 h; inhibition, % at 12.5 µM; 330,000 tested, 0.83% active; AID 488899;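 active means mean inhibition across replicates of 60% or more, whatever share of single replicates reaches that level; inconclusive means some that reach 60%, reason not given; inactive means mean inhibition across replicates below 60%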
MITF TRPM1 HTS = activators of MITF-driven TRPM1 promoter activity in SK-MEL-5 cells; activation, % at 12.5 µM; AID 588334; 300,000 tested, 0.75% active; SK-MEL-5 TRPM1-promoter luciferase, 24 h; % of positive control, neutral wells = 0;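 active means mean activation of at least 80% with every replicate also reaching 80%; inconclusive means mean reaches 80% but some replicate falls short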
PfHsp90 set2 = inhibits growth of yeast expressing Plasmodium falciparum Hsp90 | S. cerevisiae expressing PfHsp90, BacTiter-Glo ATP, 48 h; yeast lacking PDR1 and PDR3 efflux regulators | inhibition, % at 9.4 µM | 310,000 tested, 0.32% active | AID 504621;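 active means every replicate shows inhibition above about 80%, whatever the replicate mean, limit read from the data; inconclusive means mean inhibition reaches the set limit but some replicate falls short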
Each line names hits and unclear results; the compound was inactive in the other large screens.

COc1ccc(OCc2cc(C(=O)N(C)Cc3cc(C4CC4)n[nH]3)no2)c(Cl)c1	MITF TRPM1 HTS 90
COCCNC(=O)CSC1=N/C(=C/c2ccc(Cl)c(Cl)c2)C(=O)N1c1ccccc1F	none
COc1ccc(Nc2ccc3c(c2)=NC2(CCCCC2)[N+]=3[O-])cc1	TRPM1 prom inh 86 (no result: NSD2 HMT inh, MITF TRPM1 HTS, PfHsp90 set2)
C[C@@H]1OC(C2CCCCC2)N(C)[C@H]2C[C@H]3c4[nH]c5cccc(-c6ccccc6)c5c4CCN3C(=O)[C@@H]12 (stereo not given in full)	none (no result: Glyco luc inh, NSD2 HMT inh, TRPM1 prom inh, MITF TRPM1 HTS, PfHsp90 set2)
CC(=O)NC(=S)Nc1ccc(NC(=S)NC(=O)/C=C/c2ccco2)cc1	none
COc1cccc(NC(=O)c2cccc(NC(=O)c3ccco3)c2)c1	none (no result: TRPM1 prom inh, MITF TRPM1 HTS, PfHsp90 set2)
C=CCSc1nn2c(=O)c3ccccc3nc2s1	Wnt bcat act 52 (no result: NSD2 HMT inh, MITF TRPM1 HTS, PfHsp90 set2)
O=C1C=C(NCCc2cc(Br)c(O)c(Br)c2)C(=O)c2ncccc21	NSD2 HMT inh 137, TRPM1 prom inh 109
COc1ccc(CNC(=O)Nc2cccc(C)c2)cc1	Wnt bcat act 35
CC(C)(C)c1ccc(CS(=O)(=O)CC(O)CN2CCCC2=O)cc1 (stereo not given)	none
COc1ccc(/C=C(\NC(=O)c2ccccc2)C(=O)NC2CCS(=O)(=O)C2)cc1 (stereo not given)	none
COc1cccc(C2NC(=S)NC3=C2CCc2ccccc23)c1 (stereo not given)	none
Cc1ccc(C(=O)O/N=C(\N)c2ccccn2)c(C)c1	TRPM1 prom inh 96
CC(C)N1CCc2c(sc(NC(=O)C3CCCCC3)c2C(N)=O)C1	none (no result: NSD2 HMT inh, TRPM1 prom inh, MITF TRPM1 HTS)
CCOC(=O)C(C)(C)CC#CCN(CC#Cc1ccccc1)S(=O)(=O)c1ccc(C)cc1	none (no result: Glyco luc inh, NSD2 HMT inh, TRPM1 prom inh, MITF TRPM1 HTS, PfHsp90 set2)
O=C(Cc1csc(Nc2nc(=S)[nH]c3ccccc23)n1)NCc1ccc(Cl)cc1	none
Cc1ccc(-c2nnc3n2N=C(c2ccc(-c4ccccc4)cc2)CS3)cc1	none (no result: Glyco luc inh, Wnt bcat act, TRPM1 prom inh, MITF TRPM1 HTS, PfHsp90 set2)
Cc1cc(=O)n(CC(=O)O)c2ccccc12	none
COc1cc2c(cc1OC)C(=O)N1[C@H]3c4cc(C)ccc4OC[C@@H]3[C@H](c3ccccc3)[C@]1(C)C(=O)N2	Glyco luc inh 52 (no result: NSD2 HMT inh)
CC(=O)Oc1ccc(N(C(C)=O)S(=O)(=O)c2ccccc2)c2ccccc12	none (no result: TRPM1 prom inh, MITF TRPM1 HTS, PfHsp90 set2)
Cc1ccccc1-c1nnc(CS(=O)(=O)c2ccccc2)o1	MITF TRPM1 HTS 103
CC(=O)NC1C(OCc2ccccc2)OC2COC(C)(C)OC2C1O (stereo not given)	none
COc1ccc(/C=C/C(=O)c2ccc(O)cc2)cc1	none (no result: NSD2 HMT inh)
CCCCN1C(=O)c2cccc3cc(O)cc(c23)C1=O	Wnt bcat act 61 (no result: MITF TRPM1 HTS)
COc1c(C)cccc1C(=O)Nc1ccc(N2CCOCC2)c(Cl)c1	MITF TRPM1 HTS 89 (no result: Wnt bcat act)
Cc1cc2ccccc2nc1-c1ccccc1F	none
COc1ccccc1C(=O)O/N=C(\N)c1ccccn1	Wnt bcat act 54 (no result: MITF TRPM1 HTS)
O=C(NC1CCCC1)C(c1cccnc1)N(C(=O)c1csnn1)C1CC1 (stereo not given)	none (no result: MITF TRPM1 HTS)
CCCC(=O)Nc1sc(C(=O)Nc2cccc(N)c2)c(C)c1C(=O)OC	Wnt bcat act 37
COc1ccc(C(NC(=O)C(C)C)c2ccc3cccnc3c2O)cc1 (stereo not given)	TRPM1 prom inh 76
CCCc1cc(C(=O)NC2CCCCC2)no1	Wnt bcat act 33.2 (no result: NSD2 HMT inh)
CN(CC(=O)Nc1ccc(Cl)c(C(F)(F)F)c1)C(=O)c1cnccn1	none
CCN(CC(=O)NC(C)C)C(=O)[C@@H](NC(=O)c1ccco1)C(C)C	none
O=C(CC[C@H]1O[C@@H](n2ccc(=O)[nH]c2=O)[C@H](O)[C@@H]1O)N[C@H](Cc1ccccc1)C(=O)NCc1ccccc1	none (no result: NSD2 HMT inh, TRPM1 prom inh, MITF TRPM1 HTS, PfHsp90 set2)
CCCc1ccc2oc(C(=O)N3CCC(N4CCCC(O)C4)CC3)c(C)c2c1 (stereo not given)	none
C[n+]1c2n(c3ccccc31)N=C(c1ccc(Cl)cc1)CS2	TRPM1 prom inh 60.6 (no result: Wnt bcat act, MITF TRPM1 HTS)
CCCCNC(=O)C1CC(c2cccc([N+](=O)[O-])c2)=NO1 (stereo not given)	Wnt bcat act 38, MITF TRPM1 HTS 89 (no result: NSD2 HMT inh)
Cc1noc(C)c1C(=O)Nc1nc2ccc(F)cc2s1	Wnt bcat act 59
COc1ccc(NC(C)=O)cc1NC(=O)c1cccc(S(=O)(=O)N2CCc3ccccc32)c1	none
COc1ccc(-c2nn(-c3ccccc3)cc2C(=O)N2CCN(S(=O)(=O)c3cccc(F)c3)CC2)cc1	PfHsp90 set2 105
CC(=O)c1cccc(Nc2cc(C)nc3c(C)cc(C)cc23)c1	Glyco luc inh 67 (no result: Wnt bcat act)
COc1ccc(C(=O)c2c(C(F)(F)F)oc3c2C(=O)c2ccccc2C3=O)cc1OC	TRPM1 prom inh 90 (no result: MITF TRPM1 HTS)

Assay outcomes deposited in PubChem by Broad Institute.
